The source of these data is PubChem BioAssay (EPA / NIEHS).

Experiment [1] can be described thus: IUF_NPC2c_oligodendrocyte_migration_120hr: Leibniz Research Institute for Environmental Medicine (IUF) 120-hour Neural Progenitor Cell Migration Assay for Oligodendrocyte Migration (NPC2c) (AID 2284297).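 Note: O4-positive oligodendrocyte migration distance divided by radial glia migration distance.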 The essentials: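 Human fetal neural progenitor spheres (0.3 mm) are plated on poly-D-lysine/laminin in N2 differentiation medium and exposed for 120 h, with half-medium renewal at day 3. Oligodendrocyte (O4+) migration distance comes from ICC imaging, normalised to radial glia migration.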

Experiment [2] in a line: IUF_NPC2a_radial_glia_migration_120hr: Leibniz Research Institute for Environmental Medicine (IUF) 120-hour Neural Progenitor Cell Migration Assay for Radial Glia Migration (NPC2a) (AID 2284298). An outline of the steps:
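Human fetal-cortex neural progenitor spheres (0.3 mm) plated on poly-D-lysine/laminin in N2 differentiation medium, exposed 120 h at 37C with half-medium renewal at day 3. Radial glia migration distance (um) measured from Hoechst-stained nuclei images; DMSO baseline.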

Experiment [3] can be described thus: IUF_NPC2a_radial_glia_migration_72hr: Leibniz Research Institute for Environmental Medicine (IUF) 72-hour Neural Progenitor Cell Migration Assay for Radial Glia Migration (NPC2a) (AID 2284299). The essentials:
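Human fetal neural progenitor spheres (0.3 mm) plated on poly-D-lysine/laminin in N2 differentiation medium and exposed from day 0 at 7 concentrations; radial glia migration distance from sphere edge measured at 72 h on brightfield images, mean of four directions, vs DMSO.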

Experiment [4] is described as follows: IUF_NPC2b_neuronal_migration_120hr: Leibniz Research Institute for Environmental Medicine (IUF) 120-hour Neural Progenitor Cell Migration Assay for Neuron Migration (NPC2b) (AID 2284300). An outline of the steps: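 0.3 mm hNPC spheres on poly-D-lysine/laminin in N2 differentiation medium exposed 120 h, half-medium refresh day 3; 7 concentrations, DMSO max 0.1%. Neuron (TUBB3) distance from sphere core by ICC imaging, normalised to radial glia migration.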

Experiment [5] can be described thus: IUF_NPC3_neuronal_differentiation_120hr: Leibniz Research Institute for Environmental Medicine (IUF) 120-hour Neuronal Differentiation Assay (NPC3) (AID 2284301). The essentials: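 Human fetal (GW 16-19) neural progenitor spheres (0.3 mm) plated on poly-D-lysine/laminin in N2 differentiation medium, exposed 120 h at 37C with half-medium renewal day 3; 7 concentrations. TUBB3+ cells as % of Hoechst nuclei, CNN-identified; DMSO baseline.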

The nature of experiment [6]: IUF_NPC4_neurite_length_120hr: Leibniz Research Institute for Environmental Medicine (IUF) 120-hour Neuronal Morphology Assay for Neurite Length (NPC4) (AID 2284302). An outline of the steps:
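Human fetal neural progenitor spheres (0.3 mm) plated on poly-D-lysine/laminin in N2 differentiation medium, exposed from day 0 for 120 h with half-medium refresh at day 3, 37C. Mean neurite length (um) of TUBB3-positive neurons from skeletonized immunostaining images; DMSO ≤0.1%.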

The nature of experiment [7]: IUF_NPC5_oligodendrocyte_differentiation_120hr: Leibniz Research Institute for Environmental Medicine (IUF) 120-hour Oligodendrocyte Differentiation Assay (NPC5) (AID 2284304; active = hit-call score of the fitted dose curve at least 0.9, where 1 is the maximum;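 note: primary human fetal neural progenitor spheres plated to migrate and differentiate; share of O4-positive cells among Hoechst nuclei found by CNN image analysis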). An outline of the steps: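 Human fetal neural progenitor spheres (0.3 mm) plated on poly-D-lysine/laminin in N2 differentiation medium and exposed for 120 h at 7 concentrations, with half-medium renewal at day 3. O4-positive cells identified by CNN, expressed as percent of Hoechst nuclei.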

Experiment [8] in a line: IUF_NPC4_neurite_area_120hr: Leibniz Research Institute for Environmental Medicine (IUF) 120-hour Neuronal Morphology Assay for Neurite Area (NPC4) (AID 2284305; active = hit-call score of the fitted dose curve at least 0.9, where 1 is the maximum). The essentials:
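Human fetal neural progenitor spheres (0.3 mm) plated on poly-D-lysine/laminin in N2 differentiation medium, exposed 120 h (7 concentrations, DMSO ≤0.1%, half-medium refresh day 3). Fixed, TUBB3 immunostained; mean neurite area per neuron by Omnisphero skeletonization.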

Experiment [9] in a line: IUF_NPC2-5_cytotoxicity_72hr: Cytotoxicity Assessment at 72 hours in the Leibniz Research Institute for Environmental Medicine (IUF) Neural Progenitor Cell Migration and Differentiation Assay for Cytotoxicity (NPC2-5) (AID 2284306; active = hit-call score of the fitted dose curve at least 0.9, where 1 is the maximum;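 note: LDH release into supernatant measured by resorufin fluorescence marking membrane damage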). An outline of the steps: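 Human fetal primary neural progenitor spheres (0.3 mm) plated on poly-D-lysine/laminin in N2 differentiation medium, exposed from day 0 at 37C. LDH-dependent resazurin-to-resorufin fluorescence in supernatant at 72 h; 7 concentrations, DMSO at most 0.1%.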

Experiment [10] can be described thus: IUF_NPC2-5_cytotoxicity_120hr: Cytotoxicity Assessment at 120 hours in the Leibniz Research Institute for Environmental Medicine (IUF) Neural Progenitor Cell Migration and Differentiation Assay (NPC2-5) (AID 2284307; active = hit-call score of the fitted dose curve at least 0.9, where 1 is the maximum;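 for AC50: LDH released into supernatant as membrane damage marker via resorufin fluorescence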). The essentials: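 Human fetal (GW 16-19) neural progenitor spheres (0.3 mm) plated on poly-D-lysine/laminin in N2 differentiation medium, exposed 120 h with half-medium renewal at day 3; 7 concentrations plus solvent control, DMSO ≤0.1%. LDH release in supernatant read by resorufin fluorescence.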

Experiment [11] in a line: IUF_NPC2-5_viability_120hr: Viability Assessment at 120 hours in the Leibniz Research Institute for Environmental Medicine (IUF) Neural Progenitor Cell Migration and Differentiation Assay (NPC2-5) (AID 2284312). The essentials: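 Human fetal neural progenitor spheres (0.3 mm) plated on poly-D-lysine/laminin in N2 differentiation medium, exposed 120 h with half-medium refresh at day 3. Viability by alamar blue resazurin fluorescence; 7 concentrations, DMSO max 0.1%.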

Read-out in experiment [12]: Collagen IV, COL4A1 (gene 1282)
In words: BSK_MyoF_CollagenIV: BioMAP Diversity Plus: MyoF Assay for Collagen IV Biomarker Activity (AID 2284247). As to conditions: primary human lung fibroblasts. The essentials: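 Primary human lung fibroblasts (MyoF system) dosed 24 h; Collagen IV measured by ELISA. Activity fitted in positive direction against DMSO; cytotoxicity tracked by SRB total-protein staining in parallel cultures.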

Read-out in experiment [13]: Plasminogen activator inhibitor-1 (PAI1), SERPINE1 (gene 5054)
Nature of the experiment: BSK_MyoF_PAI1: BioMAP Diversity Plus: MyoF Assay for Plasminogen activator inhibitor-1 (PAI1) Biomarker Activity (AID 2284256).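 Note: PAI-1 read 24 h after compound addition.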 The conditions noted are these: primary human lung fibroblasts. The essentials:
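Primary human lung fibroblasts treated with chemical for 24 h; PAI-1 levels quantified by ELISA relative to DMSO. Cytotoxicity was assessed in parallel cultures by SRB total-protein staining (0.1% SRB after 10% TCA fixation, 560 nm).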

Read-out in experiment [14]: Interleukin-8 (IL8), CXCL8 (gene 3576)
In words: BSK_MyoF_IL8: BioMAP Diversity Plus: MyoF Assay for Interleukin-8 (IL8) Biomarker Activity (AID 2284261). The conditions noted are these: primary human lung fibroblasts. An outline of the steps:
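Human lung fibroblast (MyoF system) cultures dosed for 24 h, then IL-8 measured by ELISA. Response taken relative to DMSO; parallel SRB total-protein staining for cytotoxicity.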

Read-out in a further experiment: Decorin, DCN (gene 1634)
Nature of the experiment: BSK_MyoF_Decorin: BioMAP Diversity Plus: MyoF Assay for Decorin Biomarker Activity (AID 2284265). The conditions noted are these: primary human lung fibroblasts. An outline of the steps: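 Human lung fibroblast cultures were dosed for 24 h, and decorin was then measured by ELISA. Parallel cultures were stained with sulforhodamine B for total protein as a cytotoxicity check. Gain of signal was fitted relative to DMSO.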

The nature of experiment [15]: BSK_MyoF_SRB: Viability Assessment in the BioMAP Diversity Plus: MyoF Assay (AID 2284267).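 Note: total protein by SRB absorbance in parallel cultures as cytotoxicity measure; cells assessed 24 h after compound addition.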 The conditions noted are these: primary human lung fibroblasts. An outline of the steps: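 Human lung fibroblasts, 24 h after chemical dosing; total protein measured by 0.1% sulforhodamine B staining after 10% TCA fixation, read at 560 nm, fitted relative to DMSO baseline.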

Read-out in experiment [16]: Matrix Metallopeptidase 1 (MMP1), MMP1 (gene 4312)
In words: BSK_MyoF_MMP1: BioMAP Diversity Plus: MyoF Assay for Matrix Metallopeptidase 1 (MMP1) Biomarker Activity (AID 2284268). The conditions noted are these: primary human lung fibroblasts. The essentials:
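Human lung fibroblast primary cells; MMP1 measured by ELISA 24 h after dosing, fitted in the positive direction relative to DMSO. Parallel SRB staining (0.1%, after 10% TCA fixation, 560 nm) assesses overt cytotoxicity.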

Read-out in experiment [17]: TIMP metallopeptidase inhibitor 1 (TIMP1), TIMP1 (gene 7076)
In words: BSK_MyoF_TIMP1: BioMAP Diversity Plus: MyoF Assay for TIMP metallopeptidase inhibitor 1 (TIMP1) Biomarker Activity (AID 2284269). As to conditions: primary human lung fibroblasts. An outline of the steps: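 TIMP-1 levels were determined by ELISA in human lung fibroblasts treated for 24 h. DMSO served as negative control and baseline for upward curve fitting.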

A short description of experiment [18]: VALA_TUBIPS_Agonist_TubuleLength: VALA Sciences human iPS-derived Endothelial Tubule Formation (TUBIPS) Agonism Assay (AID 2284311; active = hit-call score of the fitted dose curve at least 0.9, where 1 is the maximum). An outline of the steps:
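Human iPS-derived endothelial cells were exposed to compound for 72 h. Tubule formation was imaged by high-content fluorescence and scored as gain of signal relative to DMSO vehicle (agonist mode).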

Experiment [19] is described as follows: VALA_TUBHUV_Agonist_CellCount: Viability Assessment in the VALA Sciences human Umbilical Vein Endothelial Tubule Formation (TUBHUV) Agonism Assay (AID 2284309; active = hit-call score of the fitted dose curve at least 0.9, where 1 is the maximum). The essentials: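 HUVEC co-cultured 1:3 with HDF for 3 days in 10 ng/ml VEGF, then compounds added in VEGF medium for a further 3 days (72 h). Nuclear-stain/CD31 imaging cell count. Positive-direction fit versus 0.1% DMSO vehicle.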

The structures appear in SMILES notation. Records with an inconclusive call do not appear. Calls of active or inactive are those of the source. Rule for the calls, unless noted: active = hit-call score of the fitted dose curve at least 0.9, where 1 is the maximum; inactive = score below 0.9.

In the case of `COC(=O)N(OC)c1ccccc1COc1ccn(-c2ccc(Cl)cc2)n1`, the outcome in [1], in [4] and in experiment [9] was inactive. The AC50 in experiment [2] is 3.18 µM (active); in [3] it was 3.44 µM (active); in [5] it was 0.0497 µM (active); in experiment [6] it was 0.328 µM (active); in [7] it was 2.16 µM (active); in [8], 0.167 µM (active). In addition, the AC50 was 2.12 µM (active) in [10] and 1.55 µM (active) in experiment [11].

As to `CN(C)C(=S)SSC(=S)N(C)C`, the AC50 in experiment [1] is 28.1 µM (active); in experiment [2], 47.3 µM (active); in experiment [3] it was 11.4 µM (active); in experiment [4] it was 58.7 µM (active); in [5] it was 13.5 µM (active); in experiment [6], 17.7 µM (active). For the same compound, the concentration at half-maximal activity (AC50) in [7] is 26 µM (active); in experiment [8] it was 27.5 µM (active); in experiment [9] it was 26.4 µM (active); in experiment [10], 13 µM (active); in experiment [11], 29.1 µM (active).

Turning to `COP(=S)(OC)Oc1nc(Cl)c(Cl)cc1Cl`, the compound was called inactive in [1], in experiment [2], in experiment [3], in experiment [4], in experiment [5] and in experiment [6]. Also, the call in experiment [7], in experiment [10] and in [11] was inactive.

As to `COc1cnc(OC)n2nc(NS(=O)(=O)c3c(OCC(F)F)cccc3C(F)(F)F)nc12`, in experiment [12], the AC50 was 0.024 µM (active). Besides, the outcome was “inactive” in [13]; “inactive” in experiment [14]; “inactive” in the experiment with Decorin, DCN (gene 1634); “inactive” in [15]; “inactive” in [16]; “inactive” in experiment [17].

Regarding `N#Cc1nn(-c2c(Cl)cc(C(F)(F)F)cc2Cl)c(N)c1S(=O)C(F)(F)F` (configuration not stated), the compound was called inactive in experiment [1], in experiment [3], in experiment [4], in experiment [5], in experiment [9] and in [10]. Further, the result in experiment [18] and in experiment [11] was inactive. The AC50 was 18.8 µM (active) in experiment [2], 13.5 µM (active) in experiment [6], 1.99 µM (active) in [7] and 14.3 µM (active) in experiment [8].

Turning to `Cc1ccc(-c2c(Cl)nc(C#N)n2S(=O)(=O)N(C)C)cc1`, the AC50 in experiment [1] was 23.9 µM (active); in experiment [2] it was 33.6 µM (active); in [3] it was 25.9 µM (active); in experiment [4] it was 30.8 µM (active); in [5] it was 31.3 µM (active); in experiment [6], 12.5 µM (active). For the same compound, the AC50 in experiment [7] was 33.9 µM (active); in experiment [8], 26.1 µM (active); in experiment [10] it was 33 µM (active); in experiment [11], 11.7 µM (active). Also, the compound was classed as inactive in experiment [9].

With `CC(C)(C)c1ccc(CSc2cnn(C(C)(C)C)c(=O)c2Cl)cc1`, the result in [1], in experiment [3], in [4], in experiment [5], in experiment [6] and in [8] was inactive. Also, the outcome in experiment [9], in [10] and in [11] was inactive. Besides, the AC50 in experiment [2] is 3.31 µM (active); in experiment [7], 0.0866 µM (active); in [19], 20.3 µM (active).

With `CCCCOC(=O)c1ccccc1C(=O)OCCCC`, the compound was called inactive in [1], in experiment [2], in experiment [3], in [4], in [5] and in experiment [6]. Besides, the call in experiment [9], in [10] and in experiment [11] was inactive.

What is called AC50 is the midpoint of the concentration-response curve, whichever way the signal moves.
